Experimental data reported in PubChem BioAssay AID1159580 (chemical genetic matrix, 2015).
Values joined by “and” are separate entries in the source; they are usually repeats but may differ in a detail not shown here. Identical values can stand only once. Among all 5,500 compounds or so, about 2,000 (36%) were called active. Roughly 18% stayed inconclusive and do not appear here. Cut-off read from the data, not from the text of the source: active = normalized growth mostly below about 0.91 (no sharp cut-off); inconclusive = no clear call, values can overlap the other calls; inactive = mostly above about 0.92. This is one part of the list.

Experiment: chemical genetic growth profiling, strain panel (AID 1159580);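 note: tested at 20 µM; growth read once vehicle control cultures reached saturation at 30 °C; 1 = growth at the plate median or of vehicle wells; lower values mean less growth of the strain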
Details: growth OD

Measured: normalized growth

O=C(O)c1cc(=O)c2c(Cl)cc(Cl)cc2[nH]1
inactive: S. cerevisiae deletion strains, locus YJL187C, strain SWE1, hits give low values 1.02 | S. cerevisiae deletion strains, locus YJR043C, strain POL32, hits give low values 1 | S. cerevisiae deletion strains, locus YJR075W, strain HOC1, hits give low values 0.985 | S. cerevisiae deletion strains, locus YKL009W, strain mrt4, hits give low values 1 | S. cerevisiae deletion strains, locus YKL068W, hits give low values 1 | S. cerevisiae deletion strains, locus YKL085W, strain MDH1 (second series), hits give low values 1.01 | S. cerevisiae deletion strains, locus YKL085W, strain MDH1, hits give low values 1.01 | S. cerevisiae deletion strains, locus YKL160W, strain elf1, hits give low values 1.01 | S. cerevisiae deletion strains, locus YKL190W, strain CNB1, hits give low values 1 | S. cerevisiae deletion strains, locus YKR001C, strain vps1, hits give low values 1.05 | S. cerevisiae deletion strains, locus YKR026C, strain gcn3, hits give low values 1.02 | S. cerevisiae deletion strains, locus YKR091W, strain srl3, hits give low values 1.01 | S. cerevisiae deletion strains, locus YLL001W, strain dnm1, hits give low values 1.03 | S. cerevisiae deletion strains, locus YLL026W, hits give low values 1.01 | S. cerevisiae deletion strains, locus YLL041C, strain sdh2, hits give low values 1.01 | S. cerevisiae deletion strains, locus YLR027C, strain aat2, hits give low values 1.01 | S. cerevisiae deletion strains, locus YLR039C, strain RIC1, hits give low values 1.04 | S. cerevisiae deletion strains, locus YLR058C, strain SHM2, hits give low values 1.01 | S. cerevisiae deletion strains, locus YLR102C, strain apc9, hits give low values 1.01 | S. cerevisiae deletion strains, locus YLR221C, strain rsa3, hits give low values 1.02 | S. cerevisiae deletion strains, locus YLR258W, strain gsy2, hits give low values 1.02 | S. cerevisiae deletion strains, locus YLR262C, strain YPT6 (second series), hits give low values 1.01 | S. cerevisiae deletion strains, locus YLR262C, strain YPT6, hits give low values 1.03 | S. cerevisiae deletion strains, locus YLR268W, strain sec22, hits give low values 1.03 | S. cerevisiae deletion strains, locus YLR320W, strain mms22, hits give low values 1.03 | S. cerevisiae deletion strains, locus YLR330W, strain CHS5, hits give low values 1.01 | S. cerevisiae deletion strains, locus YLR342W, strain FKS1 (second series), hits give low values 1.02 | S. cerevisiae deletion strains, locus YLR342W, strain FKS1, hits give low values 1.02 | S. cerevisiae deletion strains, locus YLR357W, strain rsc2, hits give low values 1 | S. cerevisiae deletion strains, locus YLR370C, strain arc18, hits give low values 1.02 | S. cerevisiae deletion strains, locus YLR371W, strain rom2, hits give low values 1 | S. cerevisiae deletion strains, locus YLR384C, strain iki3, hits give low values 1.01 | S. cerevisiae deletion strains, locus YLR418C, strain cdc73, hits give low values 1.05 | S. cerevisiae deletion strains, locus YML016C, strain PPZ1, hits give low values 1.01 | S. cerevisiae deletion strains, locus YML032C, strain rad52, hits give low values 1.01 | S. cerevisiae deletion strains, locus YML120C, strain ndi1, hits give low values 1.02 | S. cerevisiae deletion strains, locus YML124C, strain tub3, hits give low values 1.01 | S. cerevisiae deletion strains, locus YMR058W, strain fet3, hits give low values 1.01 | S. cerevisiae deletion strains, locus YMR078C, strain ctf18, hits give low values 1.03 | S. cerevisiae deletion strains, locus YMR125W, strain sto1, hits give low values 1 | S. cerevisiae deletion strains, locus YMR129W, hits give low values 1.01 | S. cerevisiae deletion strains, locus YMR205C, strain PFK2, hits give low values 1.01 | S. cerevisiae deletion strains, locus YMR223W, strain ubp8, hits give low values 1.03 | S. cerevisiae deletion strains, locus YMR231W, strain pep5, hits give low values 1.01 | S. cerevisiae deletion strains, locus YMR263W, strain SAP30, hits give low values 1 | S. cerevisiae deletion strains, locus YMR307W, strain GAS1, hits give low values 1.04 | S. cerevisiae deletion strains, locus YNL067W, strain RPL9B, hits give low values 0.997 | S. cerevisiae deletion strains, locus YNL071W, strain lat1, hits give low values 1.02 | S. cerevisiae deletion strains, locus YNL153C, strain GIM3, hits give low values 1 | S. cerevisiae deletion strains, locus YNL175C, strain NOP13, hits give low values 0.996 | S. cerevisiae deletion strains, locus YNL197C, strain WHI3, hits give low values 1.01 | S. cerevisiae deletion strains, locus YNL209W, strain ssb2, hits give low values 1 | S. cerevisiae deletion strains, locus YNL224C, strain SQS1, hits give low values 0.995 | S. cerevisiae deletion strains, locus YNL233W, strain BNI4, hits give low values 1 | S. cerevisiae deletion strains, locus YNL248C, strain rpa49, hits give low values 1.01 | S. cerevisiae deletion strains, locus YNL250W, strain rad50, hits give low values 1.03 | S. cerevisiae deletion strains, locus YNL271C, strain bni1, hits give low values 1.02 | S. cerevisiae deletion strains, locus YNL298W, strain CLA4, hits give low values 1.01 | S. cerevisiae deletion strains, locus YNL307C, strain MCK1, hits give low values 1.02 | S. cerevisiae deletion strains, locus YNL322C, strain KRE1 (second series), hits give low values 1.02 | S. cerevisiae deletion strains, locus YNL322C, strain KRE1, hits give low values 0.993 and 1 | S. cerevisiae deletion strains, locus YNR049C, strain mso1, hits give low values 1.01 | S. cerevisiae deletion strains, locus YNR052C, strain pop2, hits give low values 1.02 | S. cerevisiae deletion strains, locus YOL006C, strain TOP1, hits give low values 0.999 | S. cerevisiae deletion strains, locus YOL012C, strain htz1 1.91 | S. cerevisiae deletion strains, locus YOL147C, strain pex11, hits give low values 1.02 | S. cerevisiae deletion strains, locus YOR001W, strain rrp6, hits give low values 1.01 | S. cerevisiae deletion strains, locus YOR061W, strain CKA2, hits give low values 1.02 | S. cerevisiae deletion strains, locus YOR069W, strain VPS5, hits give low values 1.01 | S. cerevisiae deletion strains, locus YOR070C, strain gyp1, hits give low values 1.01 | S. cerevisiae deletion strains, locus YOR080W, strain dia2, hits give low values 1.02 | S. cerevisiae deletion strains, locus YOR083W, strain WHI5 (second series), hits give low values 0.994 | S. cerevisiae deletion strains, locus YOR083W, strain WHI5, hits give low values 1.02 | S. cerevisiae deletion strains, locus YOR106W, strain vam3, hits give low values 1.01 | S. cerevisiae deletion strains, locus YOR136W, strain idh2, hits give low values 1.02 | S. cerevisiae deletion strains, locus YOR144C, strain elg1, hits give low values 1.01 | S. cerevisiae deletion strains, locus YOR184W, strain ser1, hits give low values 1.02 | S. cerevisiae deletion strains, locus YOR265W, strain rbl2, hits give low values 1.01 | S. cerevisiae deletion strains, locus YOR270C, strain vph1, hits give low values 1.03 | S. cerevisiae deletion strains, locus YOR290C, strain snf2, hits give low values 0.991 | S. cerevisiae deletion strains, locus YOR316C, strain cot1, hits give low values 1.01 | S. cerevisiae deletion strains, locus YPL051W, strain arl3, hits give low values 1.01 | S. cerevisiae deletion strains, locus YPL055C, strain LGE1, hits give low values 0.992 | S. cerevisiae deletion strains, locus YPL078C, strain atp4, hits give low values 1.01 | S. cerevisiae deletion strains, locus YPL106C, strain sse1, hits give low values 0.999 | S. cerevisiae deletion strains, locus YPL240C, strain hsp82, hits give low values 1.02 | S. cerevisiae deletion strains, locus YPL241C, strain CIN2, hits give low values 1 | S. cerevisiae deletion strains, locus YPR119W, strain clb2, hits give low values 1.01 | S. cerevisiae deletion strains, locus YPR141C, strain kar3, hits give low values 1.01 | S. cerevisiae deletion strains, locus YPR163C, strain tif3, hits give low values 1.02 | S. cerevisiae deletion strains, locus YPR167C, strain met16, hits give low values 1.02 | S. cerevisiae deletion strains, strain wtn01, hits give low values 1.02 | S. cerevisiae strains, strain wild type, hits give low values 1
